Bioassay records from PubChem BioAssay.
This is a sample that favours compounds with a hit; in the whole collection about 2% have one here.
PKA-R2B act = activators of human PKA-R2B complex; PKA-R2B holoenzyme dissociation, Cy5-IP20 fluorescence polarization; R2B truncated from residue 108, S112A mutant; 0% DMSO only, 100% 113 µM cGMP; activation, % at 11.4 µM; 340,000 compounds, 0.079% hits; AID 504700;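 active means activation above a cutoff set at the mean over all compounds plus 3 SD, cut at about 18% in these data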;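 further: higher means more holoenzyme dissociation and a rise in polarization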
Target sequence (P31323 whole entry, looked up, other chains not shown, the tested form may be a part): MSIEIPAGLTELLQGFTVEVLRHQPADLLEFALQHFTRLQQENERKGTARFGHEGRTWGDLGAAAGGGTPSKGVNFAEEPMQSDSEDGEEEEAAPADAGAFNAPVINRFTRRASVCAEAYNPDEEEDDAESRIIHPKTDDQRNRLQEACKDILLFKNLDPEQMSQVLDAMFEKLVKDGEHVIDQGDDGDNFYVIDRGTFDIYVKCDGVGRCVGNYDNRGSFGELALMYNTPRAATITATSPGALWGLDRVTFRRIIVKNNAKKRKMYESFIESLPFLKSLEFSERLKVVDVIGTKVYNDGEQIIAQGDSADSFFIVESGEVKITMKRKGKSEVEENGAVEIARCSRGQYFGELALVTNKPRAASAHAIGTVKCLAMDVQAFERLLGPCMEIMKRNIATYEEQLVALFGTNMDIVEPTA
MsrA inhibitor = inhibitors of bovine MsrA; purified bovine MsrA, absorbance read-out; inhibition, % at 15.5 µM; 360,000 compounds, 0.75% hits; in the data active means inhibition above about 4.5%
Mot1-301 SUMO = blocks SUMOylation pathway, rescuing yeast Mot1-301 growth; growth rescue, % at 18.8 µM; S. cerevisiae Mot1-301 growth rescue, ATP luminescence, 38.5C; percent above DMSO median, 100 means doubled; AID 2716; 320,000 compounds, 1% hits;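 active means every valid replicate shows activation above 250% relative to neutral control wells; inactive means the rest, any valid replicate at or below 250%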
MsrA act = activators of bovine methionine sulfoxide reductase A; 360,000 compounds, 0.3% hits; activation, % at 10.6 µM; purified bovine MsrA, absorbance read-out; AID 602163; in the data active means activation above about 7.5%
PKA-R1A activ = PKA-R1A complex activation | P00514+P68181 | PKA-R1A dissociation, Cy5-IP20 fluorescence polarization; scaled: DMSO 0%, 113 µM cGMP 100% | activation, % at 11.4 µM | 340,000 compounds, 0.083% hits;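 active means percent activation above the mean of all tested compounds plus 3 SD, cut at about 19% in these data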;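 further: higher means more PKAc released from R1A so a rise in polarization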
Yeast Mot1 SUMO = yeast SUMO pathway inhibition in dose response | shares compounds with Mot1-301 SUMO | S. cerevisiae Mot1-301 galactose growth, ATP luminescence, 24 h; -100 = growth of slx-deleted rescue strain | growth activity, percent, % at 42 µM | 2,300 tested, under 10 active | AID 493004;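 active means Signal drops as the depositor expects, and the fitted half-maximal dose is no more than ten times the top valid tested dose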;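 further: more negative values mean stronger growth rescue toward the control strain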
Each line names hits and unclear results; the compound was inactive in the other large screens (follow-up assays come after a bar, where shown).

Cn1c(/C(C#N)=C(\O)c2ccc(Br)s2)nc2ccccc21	none
CC(C)(C)S(=O)N1C[C@H]2CC(=O)C(CCO)=C2[C@@H]1CCO (stereo partly specified)	none (no result: PKA-R2B act, Mot1-301 SUMO, MsrA act, PKA-R1A activ)
COc1cc(O)oc1C=Nc1ccc(C(=O)O)cc1	Mot1-301 SUMO 577.4 | Yeast Mot1 SUMO inactive
COc1ccccc1CNC(=O)c1ccc(NS(=O)(=O)c2cccs2)cc1	none
CCn1c(SCC(=O)NC2CCCCC2)nnc1C(C)NC(=O)c1ccccc1F (stereo unspecified)	Mot1-301 SUMO active | Yeast Mot1 SUMO inactive
CCCOC(=O)c1c(-c2ccc(OC)cc2)oc2ccc(-c3ccc(OC)nc3)cc12	Mot1-301 SUMO 632.6 | Yeast Mot1 SUMO inactive
Cc1nn(CCC#N)c(NC(=O)c2ccc(Cl)cc2)c1P(=O)(Nc1ccc([N+](=O)[O-])cc1)N1CCOCC1 (stereo unspecified)	none
CC(=O)O[C@@H]1C=C[C@@H](C#Cc2ccc(C(C)(C)C)cc2)O[C@@H]1COC(=O)NCc1ccccc1	none (no result: PKA-R2B act, Mot1-301 SUMO, MsrA act, PKA-R1A activ)
COc1cccc(NC(=O)C2(C)CCCN(C(C)C)C2)c1 (stereo unspecified)	none (no result: PKA-R2B act, Mot1-301 SUMO, PKA-R1A activ)
O=C(CC1CCCC1)N[C@H](C(=O)N1CCC[C@H]1C(=O)NC1CCCC1)C1CCCCC1	none (no result: PKA-R2B act, Mot1-301 SUMO, MsrA act, PKA-R1A activ)
CC1(C)CC(=O)C2=C(C1)Oc1ncn(CCO)c(=N)c1C2c1ccccc1 (stereo unspecified)	Mot1-301 SUMO 543.0 | Yeast Mot1 SUMO inactive
COc1cccc(CN(C)CC(=O)NC(=O)NCc2ccccc2)c1	none
CCOC(=O)CCN(c1ccccc1)S(=O)(=O)c1ccc(-c2ccc(=O)[nH]n2)s1	Mot1-301 SUMO 588 | Yeast Mot1 SUMO inactive
COc1ccc(NC2CCCN(C(=O)c3csc(C)n3)C2)cc1 (stereo unspecified)	Mot1-301 SUMO 774 | Yeast Mot1 SUMO inactive
C[C@H]1COc2cccc(NCCO)c2S(=O)(=O)N1	none (no result: PKA-R2B act, Mot1-301 SUMO, MsrA act, PKA-R1A activ)
COc1ccc(-c2oc3ccc(-c4cc(OC)c(OC)c(OC)c4)cc3c2C(=O)c2ccc(OC)nc2)cc1	Mot1-301 SUMO 812.8 | Yeast Mot1 SUMO inactive
COc1ccc(-n2c(SCC(=O)Nc3ccccc3)nc(O)cc2=O)cc1	none
C=CCN=C1NC(c2cccc(Cl)c2)C(C(=O)OC)=C(C)N1Cc1ccc(C(F)(F)F)cc1 (stereo unspecified)	none (no result: PKA-R2B act, Mot1-301 SUMO, MsrA act, PKA-R1A activ)
CCCCCCCCN1C(=O)[C@@H](CC(=O)N2CCSCC2)C[C@@]2(C(=O)OC)C1=C[C@H](C(C)(C)C)O[C@@H]2C	none (no result: PKA-R2B act, Mot1-301 SUMO, MsrA act, PKA-R1A activ)
Cc1cc(N2CCN(CC(C)(C)O)C[C@@H]2C)ccc1N1CCN(CC(C)(C)O)[C@@H](C)C1	none (no result: PKA-R2B act, Mot1-301 SUMO, MsrA act, PKA-R1A activ)
COc1cc(/C=N/NC(=O)c2ccncc2)ccc1OC(=O)c1ccco1	Mot1-301 SUMO 404 | Yeast Mot1 SUMO inactive
CCN1CSC(=S)N(Cc2ccc(OC)cc2)C1	Mot1-301 SUMO active | Yeast Mot1 SUMO inactive
Brc1ccc(-c2cn3cccnc3n2)cc1	Mot1-301 SUMO 662 | Yeast Mot1 SUMO inactive
Cc1cc(NC(=O)CCc2c[nH]c3ccccc23)ccc1Oc1cccnc1	none (no result: PKA-R2B act, Mot1-301 SUMO, MsrA act, PKA-R1A activ)
Cc1ccc(S(=O)(=O)NNC(=O)C(=O)NNS(=O)(=O)c2ccc(C)cc2)cc1	none
Cc1ccc(C(=O)O)cc1[N+](=O)[O-]	Mot1-301 SUMO 364.9 | Yeast Mot1 SUMO inactive
COc1cccc(NC(=O)Cn2nc(Cc3cccnc3)c3ccccc3c2=O)c1	none
CCCCCCCCN1C(=O)[C@@H](CC(=O)N2CCN(C(=O)OCC)CC2)C[C@@]2(C(=O)OC)C1=C[C@H](C(C)(C)C)O[C@@H]2C	none (no result: PKA-R2B act, Mot1-301 SUMO, MsrA act, PKA-R1A activ)
COc1ccccc1C(=O)OCC(=O)NC(C)CCc1ccccc1 (stereo unspecified)	none
COc1ccc(-c2cc(=O)c3cc(O)ccc3o2)cc1	Mot1-301 SUMO 554 | Yeast Mot1 SUMO inactive
O=C(CCSc1nnnn1-c1ccccc1)N1CCOCC1	Mot1-301 SUMO 687.5 | Yeast Mot1 SUMO inactive
COc1cccc(C2/C(=C(/O)c3ccccc3)C(=O)C(=O)N2Cc2ccco2)c1 (stereo unspecified)	Mot1-301 SUMO 497 (no result: PKA-R2B act, PKA-R1A activ) | Yeast Mot1 SUMO inactive
COc1cc(C(=O)Nc2sc3c(c2C(=O)O)CCC(C)C3)cc(OC)c1OC (stereo unspecified)	Mot1-301 SUMO 438 | Yeast Mot1 SUMO inactive
CN(c1ccccc1)S(=O)(=O)c1ccc(C(=O)NCC2CCCO2)cc1 (stereo unspecified)	Mot1-301 SUMO 451 | Yeast Mot1 SUMO inactive
